Source: PubChem BioAssay
The source made the active and inactive calls. Unless noted, no rule for the calls is given here.

Experiments:
[1] = system: XIP peptide (Xip251-270) binding; assay: small-molecule binders of XIP peptide, primary screen, biochemical, small-molecule microarray, fluorescence 635/667 nm, 0.1 µg/mL protein (AID 1182); conditions: fluorescent protein binding, 635 nm, higher = more signal, called active from +8 up or from −8 down
[2] = system: XIP peptide (Xip251-270); assay: small-molecule binders of XIP peptide, primary screen, biochemical, small-molecule microarray, fluorescence 635/667 nm, 0.5 µg/mL protein (AID 1183); conditions: small-molecule microarray binding, fluorescence 635 nm; higher = more signal
[3] = Plasmodium falciparum growth inhibition, primary screen, strain 3D7, DAPI fluorescence, 100 nL (AID 1184);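 also: parasites grown inside human red blood cells in medium with human serum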; conditions: P. falciparum 3D7 growth, 3 d, higher = more signal
[4] = target: Homeobox protein Hox-A13 (Mus musculus) (UniProt Q62424); assay: inhibitors of HoxA13-DNA binding, primary screen, biochemical, fluorescence polarization, labeled oligonucleotide (AID 1185); conditions: 15 min, higher = more signal, called active from +8 up or from −8 down
Homeobox protein Hox-A13 (Mus musculus), sequence (Q62424 whole entry, looked up): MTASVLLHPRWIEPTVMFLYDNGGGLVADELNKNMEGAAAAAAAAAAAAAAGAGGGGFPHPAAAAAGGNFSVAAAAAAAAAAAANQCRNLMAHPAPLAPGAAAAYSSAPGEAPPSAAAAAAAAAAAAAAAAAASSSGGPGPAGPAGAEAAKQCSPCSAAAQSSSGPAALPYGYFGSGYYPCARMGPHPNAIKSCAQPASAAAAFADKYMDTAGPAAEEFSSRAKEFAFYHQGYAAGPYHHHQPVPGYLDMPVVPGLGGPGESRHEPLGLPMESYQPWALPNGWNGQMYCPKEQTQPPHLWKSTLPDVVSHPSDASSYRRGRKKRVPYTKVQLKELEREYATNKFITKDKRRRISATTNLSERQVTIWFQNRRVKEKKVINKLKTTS

[5] = inhibitors of hydroxyurea-induced Chk1 phosphorylation, primary screen, imaging, HeLa, phospho-Chk1 antibody, percent positive cells (AID 1186); conditions: hydroxyurea-induced phospho-Chk1 immunofluorescence imaging, higher = more signal
[6] = inhibitors of hydroxyurea-induced Chk1 phosphorylation, primary screen, imaging, HeLa, phospho-Chk1 nuclear intensity (AID 1187); conditions: hydroxyurea-induced phospho-Chk1 immunofluorescence imaging, higher = more signal

| SMILES | composite z-score [1] | composite z-score [2] | z-score [3] | z-score [4] | z-score [5] | z-score [6] |
| --- | --- | --- | --- | --- | --- | --- |
| COC(=O)[C@@]1(Cc2ccc(F)cc2)[C@H]2c3cc(C(=O)N4CCCC4)n(CCc4c[nH]c5ccccc45)c3C[C@H]2CN1C(=O)c1ccccc1 | 0.0236 (inactive) | 0.714 | -1.55 | -3.15 (inactive) | 0.916 (inactive) | 0.634 (inactive) |
| CC(CO)N1C(=O)[C@@H]2[C@H]3C(=O)OCC=C[C@H]3OC23C=CCN(Cn2nnc4ccccc42)C(=O)[C@@H]13 (some centres undefined) | -0.0787 (inactive) | -1.27 | 0.212 | -3.47 (inactive) | 0.612 (inactive) | 0.424 (inactive) |
| CCCCN1CC=CC23O[C@@H]4/C=C\CCC(C)OC(=O)C4[C@H]2C(=O)N(CCCO)[C@@H]3C1=O (some centres undefined) | -0.571 (inactive) | 0.214 | 0.544 | -3.97 (inactive) | 0.331 (inactive) | -0.112 (inactive) |
| CC#CCO[Si](C#Cc1ccccc1)(C(C)C)C(C)C | 0.0308 (inactive) | -0.654 | -0.916 | -1.19 (inactive) | 0.988 (inactive) | 0.598 (inactive) |
| [N-]=[N+]=Nc1ccccc1C[C@@]1(C(N)=O)N=C(c2ccc(OCCCO)cc2)O[C@@H]1c1ccccc1N=[N+]=[N-] | 1.28 (inactive) | 0.763 | -2.67 | -5.05 (inactive) | -0.0618 (inactive) | 0.233 (inactive) |
| Cc1ccc(S[C@]2(C(=O)O)CC(=O)N(C3CCCCC3)[C@@H]2c2ccc(CO)cc2I)cc1 | 2.84 (inactive) | 0.526 | -0.348 | -5.25 (inactive) | 0.542 (inactive) | 0.675 (inactive) |
| C=CCNC(=O)[C@@H]1[C@H]2C(=O)O[C@H](c3ccccc3)[C@H](c3ccccc3)N2[C@H](c2ccccc2OCCO)[C@@]12C(=O)Nc1ccc(C#CCCO)cc12 | 0.712 (inactive) | 0.596 | -2.22 | -3.84 (inactive) | -0.38 (inactive) | -0.262 (inactive) |
| COC(=O)[C@@]1(Cc2ccc(OC)cc2)[C@H]2c3cc(C(=O)N4CCCC4)n(CCc4c[nH]c5ccc(OC)cc45)c3C[C@H]2CN1C(=O)c1ccccc1 | 0.203 (inactive) | 0.0718 | -1.71 | -2.82 (inactive) | 0.513 (inactive) | 0.399 (inactive) |
| CCCNC(=O)[C@@]1(Sc2ccc(C)cc2)CC(=O)N(C2Cc3ccccc3C2)[C@@H]1c1ccc(CO)cc1I | 0.0241 (inactive) | 0.733 | 0.441 | -2.68 (inactive) | 0.34 (inactive) | 0.78 (inactive) |
| CCCCCCCCCCC(O)C1C=CC2C(=O)N(c3ccccc3)C(=O)C2N1Nc1ccc(C#N)cc1 (centres undefined) | 1.53 (inactive) | 0.419 | -0.562 | -1.23 (inactive) | 0.0905 (inactive) | 0.15 (inactive) |
| COc1ccccc1CN1C(=O)c2ccccc2[C@](Cc2ccccc2I)(C(=O)O)[C@@H]1c1ccc(CO)cc1 | 0.382 (inactive) | 0.798 | -0.0897 | -5.51 (inactive) | -0.138 (inactive) | 0.142 (inactive) |
| CC(C)N1CC=CC23O[C@@H]4C=CCCOC(=O)C4[C@H]2C(=O)N(CCCO)[C@@H]3C1=O (some centres undefined) | 0.431 (inactive) | 0.598 | -2.07 | -4.97 (inactive) | -0.0561 (inactive) | -0.12 (inactive) |
| COCCOC(=O)N1C(=O)[C@@]2(c3cc(C#CCCO)ccc31)[C@H](C(=O)Nc1nc3ccccc3s1)[C@H]1C(=O)O[C@H](c3ccccc3)[C@H](c3ccccc3)N1[C@@H]2c1ccc(O)cc1 | 3.02 (inactive) | 0.765 | -1.45 | -3.01 (inactive) | -0.225 (inactive) | -0.445 (inactive) |
| CC(C)C(O)C1C=CC2C(=O)N(c3ccccc3)C(=O)C2N1Nc1ccccc1 (centres undefined) | 1.33 (inactive) | 0.852 | -0.752 | -4.18 (inactive) | 0.436 (inactive) | 0.581 (inactive) |
| COC(=O)[C@@]1(Cc2ccccc2)[C@H]2c3cc(C(=O)N4CCCC4)n(CCc4ccccn4)c3C[C@H]2CN1C(=O)c1ccccc1 | 1.44 (inactive) | 0.663 | -1.25 | -5.78 (inactive) | 0.249 (inactive) | 0.491 (inactive) |
| CC[C@@H]1C=C(C(=O)O)[C@H](c2ccccc2)N1S(=O)(=O)c1ccc(C)cc1 | 0.336 (inactive) | 0.504 | 1.78 | -3.56 (inactive) | 0.504 (inactive) | 0.227 (inactive) |
| COc1cc(NN2C(C(O)c3cc(OC)c(OC)c(OC)c3)C=CC3C(=O)N(C)C(=O)C32)cc(OC)c1OC (centres undefined) | 0.248 (inactive) | 0.438 | -0.354 | -4.51 (inactive) | -0.325 (inactive) | -0.328 (inactive) |
| CC(C)NC(=O)[C@@]1(C)c2ccccc2C(=O)N(Cc2ccc(OC(F)(F)F)cc2)[C@H]1c1ccc(CO)cc1 | 0.697 (inactive) | 0.836 | -1.75 | -3.07 (inactive) | -0.0939 (inactive) | -0.0444 (inactive) |
| C=CCN1C(=O)[C@]2(CCC(=O)OC(C)(C)C)N=C(c3ccc(OCCCO)cc3)O[C@@H]2c2ccccc21 | 0.0041 (inactive) | 0.464 | -1.34 | -2.63 (inactive) | -0.646 (inactive) | -0.541 (inactive) |
| COc1ccc([Si](C)(C)[C@@H]2[C@@H](CCO)O[C@]3(C(=O)N(Cc4cccc(NC(=O)[C@H](C)O)c4)c4ccccc43)[C@H]2C)cc1 | 0.789 (inactive) | 0.755 | -2.69 | -5.95 (inactive) | 0.214 (inactive) | -0.189 (inactive) |
| COCC(=C=CC[C@H](O)c1ccc(CO)o1)CCO | -0.224 (inactive) | 0.297 | 1.08 | -3.75 (inactive) | 0.625 (inactive) | 0.295 (inactive) |
| COC(=O)[C@@]1(Cc2ccc(OC)cc2)[C@H]2c3cc(C(=O)N(C)C)n(Cc4ccc(OC(F)(F)F)cc4)c3C[C@H]2CN1C(=O)c1ccccc1 | -0.202 (inactive) | 0.112 | -1.42 | -5.65 (inactive) | 0.154 (inactive) | -0.666 (inactive) |
| C[N+](C)(C)CCCC[C@@H]1NC(=O)[C@@H]2C[C@H](C(=O)NCCCCCCN)[C@H](c3cccc(OCCO)c3)N2C1=O | 1.52 (inactive) | 0.771 | -0.133 | -3.34 (inactive) | -0.529 (inactive) | -0.386 (inactive) |
| [N-]=[N+]=NCc1ccccc1C[C@@]1(C(N)=O)N=C(c2ccc(OCCCO)cc2)O[C@@H]1c1ccccc1 | 0.755 (inactive) | 0.237 | -1.83 | -5.03 (inactive) | 0.107 (inactive) | 0.221 (inactive) |
